In the library only some 12% were active in any assay of this set; here they are far more common.
BAZ2B block: BAZ2B (human) inhibition; 360,000 tested, 4.4% active; AlphaScreen BAZ2B-H3K14Ac peptide displacement; Q9UIF8; Potency, µM (titrated, usually from 114 µM), for the others: top-dose activity change, negative = inhibition, most hits filed as inhibitors; further: on the % scale 0 is the no-effect control and ±100 the full control effect; nearly all actives have a fitted effect of over 60% in size
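Compounds, titrated to a top concentration of 110 uM, were incubated 30 min at room temperature with preformed BAZ2B/acetyl-K14 H3 peptide complex (50 nM each). Proximity signal was measured by AlphaScreen after 20 min with beads.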
HP1b chromo inh: inhibitors of HP1-beta chromodomain binding to methylated histone tails | P83916 | AlphaScreen HP1-beta / biotin-H3K9me3 peptide binding | Potency, µM (titrated, usually from 114 µM), for the others: top-dose activity change, negative = inhibition, actives largely listed as inhibitors | 390,000 tested, 0.56% active | AID 540317; further: nearly all actives have a fitted effect of over 70% in size
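Compound inhibition of the preformed complex between 50 nM HP1-beta and 50 nM biotinylated H3K9me3 peptide was read by AlphaScreen. Buffer was PBS pH 7.4 with 0.01% Tween-20. Incubations ran 30 min at room temperature, with 10 ug/mL donor/acceptor beads.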
L3MBTL1 inh: blocks human L3MBTL1; 230,000 tested, 0.66% active; AID 485360; AlphaScreen L3MBTL1–H3K9me1 peptide binding; Potency, µM (doses to about 57.1 µM), for the others: at the top dose activity, negative = inhibition, most hits filed as inhibitors; further: on the % scale 0 is the no-effect control and ±100 the full control effect; nearly all actives have a fitted effect of over 60% in size
Target sequence (Q9Y468 whole entry, looked up): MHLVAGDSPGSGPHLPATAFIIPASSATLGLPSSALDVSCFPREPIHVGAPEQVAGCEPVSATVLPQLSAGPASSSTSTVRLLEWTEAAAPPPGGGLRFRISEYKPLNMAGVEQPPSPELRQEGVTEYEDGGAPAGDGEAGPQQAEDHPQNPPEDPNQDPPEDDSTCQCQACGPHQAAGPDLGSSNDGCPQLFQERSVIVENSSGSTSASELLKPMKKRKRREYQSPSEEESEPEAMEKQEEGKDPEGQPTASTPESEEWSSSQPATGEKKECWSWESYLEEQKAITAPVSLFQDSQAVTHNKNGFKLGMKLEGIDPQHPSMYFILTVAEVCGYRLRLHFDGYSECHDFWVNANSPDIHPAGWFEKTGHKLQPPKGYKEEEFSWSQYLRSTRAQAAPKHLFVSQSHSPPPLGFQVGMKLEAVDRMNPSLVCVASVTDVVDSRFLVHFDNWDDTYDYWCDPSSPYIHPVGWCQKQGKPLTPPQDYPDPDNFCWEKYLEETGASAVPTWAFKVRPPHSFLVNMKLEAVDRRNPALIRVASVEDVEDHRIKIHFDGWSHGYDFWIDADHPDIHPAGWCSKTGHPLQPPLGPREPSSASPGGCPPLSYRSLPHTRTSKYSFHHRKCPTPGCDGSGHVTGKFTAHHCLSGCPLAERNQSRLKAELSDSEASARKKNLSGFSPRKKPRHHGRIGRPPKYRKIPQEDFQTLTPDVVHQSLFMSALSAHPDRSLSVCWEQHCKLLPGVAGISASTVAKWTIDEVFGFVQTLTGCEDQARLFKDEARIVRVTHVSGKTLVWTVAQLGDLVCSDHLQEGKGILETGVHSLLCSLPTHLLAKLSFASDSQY
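L3MBTL1 50 nM + b-AHA-H3(1-15)K9me1 75 nM, 30 min RT; compound added, 30 min RT; streptavidin donor/Ni-chelate acceptor beads 10 ug/mL each final, 30 min RT dark; AlphaScreen read.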
JMJD2A Tudor inh: inhibitors of human JMJD2A Tudor domain | AlphaScreen JMJD2A-Tudor / H3K4me3 peptide binding | Potency, µM (top dose mostly 114 µM), for inactives: at the highest dose activity change, negative = inhibition, most hits filed as inhibitors | 390,000 tested, 4.4% active; further: on the % scale 0 is the no-effect control and ±100 the full control effect; nearly all actives have a fitted effect of over 50% in size
G9a block: inhibitors of human histone lysine methyltransferase G9a; 350,000 tested, 8.8% active; G9a H3K9 monomethylation, AlphaScreen, 2 h; AID 504332; Potency, µM (highest dose often 102 µM), for inactives: top-dose activity, negative = inhibition, most hits filed as inhibitors; further: on the % scale 0 is the no-effect control and ±100 the full control effect; nearly all actives have a fitted effect of over 75% in size
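Signal arises when biotinylated H3K9 peptide, once monomethylated, bridges streptavidin donor and antibody-captured acceptor beads. Enzyme at 20 nM was preincubated 15 min with test compounds; peptide 500 nM and SAM 20 uM then reacted for 2 h.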
Sfp inh: inhibitors of Bacillus subtilis Sfp phosphopantetheinyl transferase. Biochemical Sfp PPTase activity, qHTS. Potency, µM, without a hit: largest response in the series, negative = inhibition, actives largely listed as inhibitors. AID 1490. 310,000 tested, 3.5% active;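 further: the enzyme is Sfp with the accession as filed and its product quenches rhodamine fluorescence; 0% = enzyme reaction without inhibitor and -100% = no enzyme wells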
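Sfp 15 nM + cpd, 15 min RT; start w/ rhodamine-CoA 5 uM, BHQ-2-YbbR 12.5 uM (final); 50 mM Hepes pH 7.6, 10 mM MgCl2, 0.01% NP-40, 0.01% BSA; read 525/598 nm at 0 and 30 min.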
The depositor's hits bear a star; ? = inconclusive; · = not tested or not shown; [ ] = remark or other dose. The call rests on the fitted dose curve; in most records, active means well fitted curve in the direction sought with a large enough effect; inconclusive means small, poorly fitted or top-dose-only effect, or another doubt; inactive means no such curve, though single readings can be large; an effect the other way counts as inactive or inconclusive. Potency means the concentration at half of the fitted maximal effect.

SMILES	BAZ2B block	HP1b chromo inh	L3MBTL1 inh	JMJD2A Tudor inh	G9a block	Sfp inh
O=[N+]([O-])c1ccc2ncnc(N3CCN(Cc4ccc5c(c4)OCO5)CC3)c2c1	39.8µM*	-11.5%	-7.8%	?	·	0.0%
Oc1ccccc1N=Nc1nc(-c2ccccc2)c(-c2ccccc2)[nH]1	12.6µM*	31.6µM*	·	12.6µM*	?	3.3%
COc1ccccc1NC(=S)NC(=O)/C=C/c1ccco1	50.1µM*	-12.5%	-19.9%	-26.2%[57.1 µM]	?	?
CN(C(=O)c1ccc(C#N)cc1)c1nnc(-c2ccccn2)s1	8.3%	102.2%	-3.9%	-0.3%	-14.8%[59 µM]	0.7%
CCOC1=NN(c2ccc(Cl)cc2)C(=O)/C1=C\N(C)C	-26.0%	29.2%	11.3%	-13.9%	56.2µM*	20.7%
COc1ccccc1N1CCN(Cc2cc(Br)c(O)c3ncccc23)CC1	12.6µM*	18.0%	·	39.8µM*	8.91µM*	16.9%
CNC(=S)N(Cc1ccc2c(c1)OCO2)C1CC(=O)N(c2ccccc2)C1=O (stereo not given)	0.6%	-12.7%	3.9%	-20.3%	1.0%	-12.3%
COc1ccc(/C=N/c2nc3ccccc3n2C)cc1OC	-32.6%	9.8%	-2.6%	-27.0%	11.3%[59 µM]	12.2%
COc1cc(C)cc(C(=O)O)c1C1=C(O)c2cccc(O)c2C(=O)C1=O	56.2µM*	-24.1%	·	79.4µM*	?	-6.4%
Cc1cc2c(NC(=O)CC(C)(C)CC(=O)O)cccc2nn1	50.1µM*	23.9%	·	-18.6%	·	-9.5%
COc1ccc(C(=O)NC(=S)Nc2nc(C)c(C(=O)N(C)C)s2)cc1	?	4.1%	·	-26.5%	?	63.1µM*
FC(F)(F)c1ccccc1CN1CCN(C2CCCCCC2)CC1	50.1µM*	?	-10.8%	6.31µM*	2.51µM*	-60.0%
Cc1sc(NC(=O)c2ccco2)nc1-c1ccccc1	-9.4%	24.6%	-8.6%	-15.6%	8.7%[12.7 µM]	-0.7%
CC(C)Sc1nc2c(c(=O)[nH]c(=O)n2C)n1Cc1ccccc1	5.9%	31.8%	1.2%	-5.4%	12.5%	10.5%
CC(C)c1nc(Cl)c(C#N)c2c1CSC(C)(C)C2	3.2%	15.3%	5.0%	6.7%	-4.9%	-2.7%
CCCOc1ccc(C(=O)NCC2OCCc3ccccc32)cc1 (stereo not given)	10.6%	13.1%	·	-10.7%	-5.1%[59 µM]	·
CCCCCC1CC(CC/C(C)=N/NC(N)=O)C(=O)O1 (stereo not given)	1.2%	23.3%	2.5%	-4.5%	16.9%	15.8%
CC(C)C(=O)NNC(=O)c1cc2sccc2s1	-3.4%	34.5%	7.0%	-10.6%	·	9.8%
Cc1cc(=O)oc(C)c1C(=O)NCCNC(=O)c1c(C)cc(=O)oc1C	6.2%	17.6%	·	-14.0%	-6.6%[12.7 µM]	22.1%
CCOC(=O)c1c(C)[nH]c(C)c1S(=O)(=O)N1CCC(C(=O)Nc2ccc(F)cc2F)CC1	?	17.7%	·	-17.5%	-26.5%[59 µM]	·
CCOc1ccc(CC(=O)Nc2c(C(=O)c3ccccc3)oc3ccc(Cl)cc23)cc1OCC	-11.0%	12.9%	·	-11.9%	5.1%[59 µM]	·
CC1=C(C(=O)OCc2ccccc2)C(c2ccc([N+](=O)[O-])cc2)NC(=O)N1C (stereo not given)	-29.6%	17.7%	-6.5%	-22.9%	0.7%	-2.7%
Cc1ccc(C(=O)N/N=C\c2ccc(-c3ccc(Cl)cc3)o2)cn1	-17.8%	14.2%	-8.5%	-18.9%	0.6%	7.9%
C/C(=N/NC(=O)c1ccncc1)c1cc2ccc(O)cc2oc1=O	79.4µM*	23.6%	-4.4%	-32.4%	-4.3%[59 µM]	12.7%
O=C(/C=C/c1ccco1)N1CCN(S(=O)(=O)c2ccc(F)c(F)c2F)CC1	-22.6%	27.7%	·	-7.7%	?	39.8µM*
SMILES	BAZ2B block	HP1b chromo inh	L3MBTL1 inh	JMJD2A Tudor inh	G9a block	Sfp inh
COc1cc2c(cc1NC(=S)NC(=O)/C=C/c1ccco1)oc1ccccc12	-3.1%	33.9%	-5.8%	-5.6%	22.9%[59 µM]	0.8%
COc1cccc(CNC(=O)C(C)n2c(=O)cc(-c3ccccc3)c3c(C)nn(C)c32)c1 (stereo not given)	-10.8%	-10.6%	·	-28.0%	8.3%[59 µM]	·
CC(=O)N1CCN(CC(=O)Nc2cc([N+](=O)[O-])ccc2Cl)CC1	2.6%	12.3%	·	-19.8%	39.8µM*	-1.4%
O=C1CN(C(=O)COc2ccc(Cl)cc2)C(c2ccccc2)c2cc(Br)ccc2N1 (stereo not given)	-15.6%	23.6%	·	-25.3%	-32.2%[59 µM]	·
C#CCOCCOCCOCCNc1nc(N2CCN(C(=O)[C@H](CCCCN)n3cc(CCCC)nn3)CC2)nc(N2CCN(C(=O)[C@H](Cc3ccc(O)cc3)n3cc(CCO)nn3)CC2)n1	?	-18.6%	8.8%	79.4µM*	39.8µM*	-10.1%
Cc1nn(CC(=O)Nc2cccc(C(F)(F)F)c2)c(=O)c2nn(-c3ccccc3)c(C)c12	-12.2%	38.4%	·	-0.3%	?	·
COC(=O)c1ccccc1NC(=O)c1noc2c1CCCC2	6.6%	61.3%	12.3%	26.3%	7.0%[12.7 µM]	1.3%
Cc1nnsc1C(=O)NNC(=O)c1ccc(C(F)(F)F)cc1	-6.8%	17.7%	8.7%	-7.2%	·	-7.4%
COc1ccc2[nH]c(=O)c(CN(Cc3ccco3)Cc3nnnn3Cc3ccccc3)cc2c1	2.2%	21.1%	-86.0%	-2.9%	50.1µM*	56.2µM*
Fc1ccc(Nc2nc(SCc3cccc(Cl)c3)nc3ccccc23)cc1	22.5%	36.8%	·	6.3%	39.0%[59 µM]	·
CC(=O)OC[C@@H]1O[C@@H](O/N=C2/C[C@@H](O)[C@@H](O)[C@@H]3[C@H]4C(=O)N(c5ccc(F)cc5F)C(=O)[C@@H]4CC[C@H]23)[C@H](OC(C)=O)[C@H](OC(C)=O)[C@@H]1OC(C)=O	·	·	·	·	·	10.7%
CCOC(=O)c1[nH]c(C)c(C(=O)N2CCN(c3ccccc3)CC2)c1C	?	-8.1%	-11.7%	-30.1%	13.7%[2.33 µM]	6.5%
CCS(=O)(=O)N1CCN(c2ccccc2F)CC1	7.4%	17.3%	-8.9%[11.4 µM]	0.7%	?	7.6%
CC(=O)Nc1ccc(CN2CCN(c3cccc(C(F)(F)F)c3)CC2)cc1	50.1µM*	-49.9%	·	2.51µM*	?	-27.7%
Cc1cs/c(=N\N=C\c2ccccc2)n1Cc1ccco1	12.6µM*	?	?	35.5µM*	14.1µM*	-20.1%
Cc1ccc(NC(=O)COc2coc(CN3CCc4ccccc43)cc2=O)c(C)c1	50.1µM*	-19.2%	-14.7%	?	?	·
COc1cccc(NC(=S)N/N=C2/CCCCc3ccccc32)c1	39.8µM*	-29.3%	-29.6%	?	39.8µM*	-5.7%
CCCCN(CCCC)S(=O)(=O)c1ccc2oc(C(=O)NCc3ccc(C)cc3)c(C)c2c1	2.0%	39.4%	·	-3.7%	-22.3%[59 µM]	·
COC(=O)c1c(NC(C)=O)sc2c1CCCCC2	?	-13.4%	-1.9%	-12.5%	8.91µM*	56.2µM*
Cc1cc(CN(C)C(=O)CC2C(=O)NCCN2Cc2ccc(F)c(F)c2)on1 (stereo not given)	3.4%	35.4%	53.9%	-18.5%	·	6.4%
CCN(C(=O)CSc1ncccn1)C1CCS(=O)(=O)C1 (stereo not given)	-4.1%	6.1%	·	-9.2%	41.7%	12.3%
COc1cccc(/C=C/C(=O)N2CCN(S(=O)(=O)c3ccccc3)CC2)c1OC	?	29.2%	·	-2.0%	50.1µM*	4.1%
CC1CCN(c2ccccc2NC(=S)NC(=O)c2cccs2)CC1	35.5µM*	?	-16.0%	?	15.1%[12.7 µM]	12.3%

Screening data: PubChem, National Center for Advancing Translational Sciences (NCATS)
